# Laboratory results taken from publication PMC5540273 (PLoS ONE, 2017).
# Tested on: WNK3
# Conditions: concentration: 1 μM,replicates: in singlicate; n = 1
# 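Also: KINOMEscan kinase panel screen.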
row,Compound,%Inh [%]
1,Cc1n[nH]c2cc(Nc3ccnc(Nc4cccc(CN5CCOCC5)c4)n3)ccc12 [GW682569],21
2,Cn1ccc2ncnc(Oc3ccc(NC(=O)Nc4ccnc(C(F)(F)F)c4)c(Cl)c3)c21,0
3,COC(=O)c1cccc(NC(=O)NC2CCN(c3ccnc(NCc4ccc(F)cc4)n3)CC2)c1 [GSK1379860],18
4,CCn1c(-c2nonc2N)nc2cncc(Br)c21 [SB-738004],31
5,C[C@@H]1CCN(C(=O)N2CCCC2)C[C@@H]1N(C)c1ncnc2[nH]ccc12,0
6,O=C(NOCC1CC1)c1cc(Br)c(F)c(F)c1Nc1ccc(I)cc1Cl,0
7,C[C@@H](Oc1cc(-n2cnc3cc(-c4cnn(C)c4)ccc32)sc1C(N)=O)c1ccccc1Cl [GSK580432],97.4
8,CN(c1ccc2c(c1)nc(NCc1ccc(F)cc1)n2C)c1ccnc(Nc2ccc(CS(C)(=O)=O)cc2)n1.Cl [GW813244],13
9,NC(=O)Nc1sc(-c2ccc(F)cc2)cc1C(N)=O [GW789449],2
10,O=C(Nc1n[nH]c2cc(-c3ccco3)ccc12)C1CC1 [SB-737447],0
11,CCn1c(-c2nonc2N)nc2cncc(CNC3CCNCC3)c21.Cl [SB-747651],34
12,C[C@@H]1CNc2c(sc3ccc4nc(-c5ccc(O)cc5)ccc4c23)C(=O)N1,0
13,O=C(Nc1ccc(Oc2ccc3nc(NC(=O)C4CC4)cn3n2)c(F)c1)c1cccn(-c2ccccc2)c1=O,0
14,CS(=O)(=O)c1cccc(CNc2nc(Nc3ccc4c(c3)[C@@H]3C[C@@H]4CNC3=O)ncc2C(F)(F)F)c1,0
15,COc1cccc(OC)c1C(=O)Nc1cccc(-c2nn3ccccc3c2-c2ccnc(Nc3cccc(F)c3)n2)c1 [GSK361065],0
16,OCCn1cc(-c2cnc3nnn(Cc4ccc5ncccc5c4)c3n2)cn1,0
17,CC(=O)Nc1ccc(-c2cc3ncnc(SCC(=O)O)c3s2)cc1,0
18,CCN1CCN(CCCC(=O)Nc2n[nH]c3nc(-c4ccc(O)cc4)c(Br)cc23)CC1 [SB-731579],0
19,O=C(Nc1cccc(Oc2ccc3nccn3n2)c1)Nc1cccc(C(F)(F)F)c1,0

row,Compound,%Inh [%]
1,Nc1nccc(-c2ccc3c(N)n[nH]c3c2)n1 [GSK1034945],3
2,COc1cc2c(Nc3ccc(NC(=O)c4ccccc4)cc3)ncnc2cc1OCCCN1CCOCC1 [GSK301329],12
3,COC(=O)c1cccc(NC(=O)NC2CCN(c3ccnc(Nc4cc(OC)c(OC)c(OC)c4)n3)C2)c1 (centres unmarked) [GSK1379767],49
4,COC(=O)Nc1nc2cc(Oc3ccc(NC(=O)Nc4cc(C(F)(F)F)ccc4Cl)cc3)ccc2[nH]1.Cl [GW697465],49
5,COc1cc2ncn(-c3cc(OCC4CCCCC4)c(C(N)=O)s3)c2cc1OC [GSK204559],0
6,CCCC(=O)Nc1n[nH]c2ncccc12 [SB-601436],0
7,Cl.c1ccc(Oc2ccc(Nc3ccnc4cc(-c5ccc(CN6CCNCC6)o5)ccc34)cc2)nc1 [GW567142],11
8,C[C@@H]1CNc2c(sc3ccc4nc(-c5ccncc5)ccc4c23)C(=O)N1,0
9,CCOC(=O)N1CCC(n2cnc(-c3ccc(F)cc3)c2-c2ccnc(N)n2)CC1 [SB-219952],45
10,CC(=O)Nc1nc2cnc(Nc3cc(NC(=O)c4cccc(CC(C)(C)C#N)c4)ccc3C)nc2s1,0
11,Cn1ccc2ncnc(Oc3ccc(NC(=O)Nc4cnn(C(C)(C)C)c4)c(Cl)c3)c21,0
12,Cc1ccc(CC(=O)N2CCc3cc(-c4cn(C)c5ncnc(N)c45)ccc32)cc1 [GSK2634758],53
13,N#Cc1cccc(C(=O)NC2CCN(c3ccnc(Nc4ccc(F)cc4)n3)C2)c1 (centres unmarked) [GSK1379708],12
14,Cl.Nc1n[nH]c2cc(-c3ccccn3)ccc12 [GSK2189892],0
15,Cc1nnc(-c2ccc3occ(-c4ccc(S(C)=O)cc4)c3n2)o1 (centres unmarked),0
16,NC(=O)c1ccc(-c2cc3ncnc(SCC(=O)O)c3s2)cc1,0
17,Cc1cccc2c(-c3ccncc3)c(-c3ccc(F)cc3)nn12.Cl [GW461487],13
18,CC(=O)c1c(-c2ccncc2)[nH]c(-c2ccncc2)c1C [GW493036],50

# Tested on: WNK4
# Conditions: concentration: 1 μM,replicates: in singlicate; n = 1
row,Compound,%Inh [%]
1,Cc1n[nH]c2cc(Nc3ccnc(Nc4cccc(CN5CCOCC5)c4)n3)ccc12 [GW682569],32
2,Cn1ccc2ncnc(Oc3ccc(NC(=O)Nc4ccnc(C(F)(F)F)c4)c(Cl)c3)c21,0
3,COC(=O)c1cccc(NC(=O)NC2CCN(c3ccnc(NCc4ccc(F)cc4)n3)CC2)c1 [GSK1379860],31
4,CCn1c(-c2nonc2N)nc2cncc(Br)c21 [SB-738004],39
5,C[C@@H]1CCN(C(=O)N2CCCC2)C[C@@H]1N(C)c1ncnc2[nH]ccc12,0
6,O=C(NOCC1CC1)c1cc(Br)c(F)c(F)c1Nc1ccc(I)cc1Cl,16
7,C[C@@H](Oc1cc(-n2cnc3cc(-c4cnn(C)c4)ccc32)sc1C(N)=O)c1ccccc1Cl [GSK580432],33
8,CN(c1ccc2c(c1)nc(NCc1ccc(F)cc1)n2C)c1ccnc(Nc2ccc(CS(C)(=O)=O)cc2)n1.Cl [GW813244],0
9,NC(=O)Nc1sc(-c2ccc(F)cc2)cc1C(N)=O [GW789449],0
10,O=C(Nc1n[nH]c2cc(-c3ccco3)ccc12)C1CC1 [SB-737447],0
11,CCn1c(-c2nonc2N)nc2cncc(CNC3CCNCC3)c21.Cl [SB-747651],21
12,C[C@@H]1CNc2c(sc3ccc4nc(-c5ccc(O)cc5)ccc4c23)C(=O)N1,11
13,O=C(Nc1ccc(Oc2ccc3nc(NC(=O)C4CC4)cn3n2)c(F)c1)c1cccn(-c2ccccc2)c1=O,0
14,CS(=O)(=O)c1cccc(CNc2nc(Nc3ccc4c(c3)[C@@H]3C[C@@H]4CNC3=O)ncc2C(F)(F)F)c1,0
15,COc1cccc(OC)c1C(=O)Nc1cccc(-c2nn3ccccc3c2-c2ccnc(Nc3cccc(F)c3)n2)c1 [GSK361065],0
16,OCCn1cc(-c2cnc3nnn(Cc4ccc5ncccc5c4)c3n2)cn1,0
17,CC(=O)Nc1ccc(-c2cc3ncnc(SCC(=O)O)c3s2)cc1,2
18,CCN1CCN(CCCC(=O)Nc2n[nH]c3nc(-c4ccc(O)cc4)c(Br)cc23)CC1 [SB-731579],0
19,O=C(Nc1cccc(Oc2ccc3nccn3n2)c1)Nc1cccc(C(F)(F)F)c1,20

row,Compound,%Inh [%]
1,Nc1nccc(-c2ccc3c(N)n[nH]c3c2)n1 [GSK1034945],0
2,COc1cc2c(Nc3ccc(NC(=O)c4ccccc4)cc3)ncnc2cc1OCCCN1CCOCC1 [GSK301329],0
3,COC(=O)c1cccc(NC(=O)NC2CCN(c3ccnc(Nc4cc(OC)c(OC)c(OC)c4)n3)C2)c1 (centres unmarked) [GSK1379767],39
4,COC(=O)Nc1nc2cc(Oc3ccc(NC(=O)Nc4cc(C(F)(F)F)ccc4Cl)cc3)ccc2[nH]1.Cl [GW697465],48
5,COc1cc2ncn(-c3cc(OCC4CCCCC4)c(C(N)=O)s3)c2cc1OC [GSK204559],0
6,CCCC(=O)Nc1n[nH]c2ncccc12 [SB-601436],14
7,Cl.c1ccc(Oc2ccc(Nc3ccnc4cc(-c5ccc(CN6CCNCC6)o5)ccc34)cc2)nc1 [GW567142],0
8,C[C@@H]1CNc2c(sc3ccc4nc(-c5ccncc5)ccc4c23)C(=O)N1,0
9,CCOC(=O)N1CCC(n2cnc(-c3ccc(F)cc3)c2-c2ccnc(N)n2)CC1 [SB-219952],0
10,CC(=O)Nc1nc2cnc(Nc3cc(NC(=O)c4cccc(CC(C)(C)C#N)c4)ccc3C)nc2s1,26
11,Cn1ccc2ncnc(Oc3ccc(NC(=O)Nc4cnn(C(C)(C)C)c4)c(Cl)c3)c21,3
12,Cc1ccc(CC(=O)N2CCc3cc(-c4cn(C)c5ncnc(N)c45)ccc32)cc1 [GSK2634758],17
13,N#Cc1cccc(C(=O)NC2CCN(c3ccnc(Nc4ccc(F)cc4)n3)C2)c1 (centres unmarked) [GSK1379708],76
14,Cl.Nc1n[nH]c2cc(-c3ccccn3)ccc12 [GSK2189892],0
15,Cc1nnc(-c2ccc3occ(-c4ccc(S(C)=O)cc4)c3n2)o1 (centres unmarked),0
16,NC(=O)c1ccc(-c2cc3ncnc(SCC(=O)O)c3s2)cc1,0
17,Cc1cccc2c(-c3ccncc3)c(-c3ccc(F)cc3)nn12.Cl [GW461487],0
18,CC(=O)c1c(-c2ccncc2)[nH]c(-c2ccncc2)c1C [GW493036],62
